Compounds with a hit are over-represented: about 5.5% of the library has one in this group of screens.
Six1-Eya2 blk – inhibitors of human Six1/Eya2 interaction. 360,000 tested, 0.56% active. Q15475+O00167. AID 651725. AlphaScreen GST-Six1/His-Eya2 binding, biochemical; hits give low values. activity change, % (test concentration not listed); in the data active = activity change below about -65%; inconclusive = mostly about -30% to -63%; also: % is scaled to controls: 0 for no effect and ±100 for the full control effect
Target sequence (O00167 whole entry, looked up): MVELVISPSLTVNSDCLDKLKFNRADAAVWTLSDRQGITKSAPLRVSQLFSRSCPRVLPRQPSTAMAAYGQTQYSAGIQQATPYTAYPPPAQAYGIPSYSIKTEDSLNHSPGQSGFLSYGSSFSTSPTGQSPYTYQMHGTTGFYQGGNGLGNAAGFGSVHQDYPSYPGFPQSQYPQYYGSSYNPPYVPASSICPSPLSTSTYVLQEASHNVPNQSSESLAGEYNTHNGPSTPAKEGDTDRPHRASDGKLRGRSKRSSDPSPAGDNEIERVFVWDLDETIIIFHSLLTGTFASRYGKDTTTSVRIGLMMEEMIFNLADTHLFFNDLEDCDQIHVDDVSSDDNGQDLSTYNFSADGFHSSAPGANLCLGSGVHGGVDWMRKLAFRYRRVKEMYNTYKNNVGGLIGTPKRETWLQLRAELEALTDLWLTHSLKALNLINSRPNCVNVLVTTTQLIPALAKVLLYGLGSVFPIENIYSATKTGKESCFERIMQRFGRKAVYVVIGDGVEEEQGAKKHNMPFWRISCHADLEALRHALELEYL
Target sequence (Q15475 whole entry, looked up): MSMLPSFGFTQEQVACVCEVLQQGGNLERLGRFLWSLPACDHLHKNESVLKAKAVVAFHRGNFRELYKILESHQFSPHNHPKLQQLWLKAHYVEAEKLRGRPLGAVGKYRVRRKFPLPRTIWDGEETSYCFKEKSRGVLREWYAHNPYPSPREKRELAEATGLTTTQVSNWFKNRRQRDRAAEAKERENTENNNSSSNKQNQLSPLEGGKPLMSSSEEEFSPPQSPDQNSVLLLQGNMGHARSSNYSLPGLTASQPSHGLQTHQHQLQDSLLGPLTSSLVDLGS
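Compounds are tested against tagged Six1 and Eya2 proteins bridged by glutathione donor and nickel acceptor beads; after a one-hour incubation at 37 °C without light, AlphaScreen emission is recorded.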
VP16 counter – counter-screen for ROR gamma inhibitors: Gal4-VP16 reporter | AID 2546 | Potency, µM (series often up to 53.6 µM), for the others: top-dose activity, negative = inhibition, usual class: inhibitors | 310,000 tested, 3.5% active | Drosophila S2 Gal4-VP16 UAS-luciferase, luminescence, 20 h;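 also: Gal4-VP16 expression switched on by copper sulfate through the metallothionein promoter; potency is read from the fitted curve at half-maximal effect; % is scaled to controls: 0 for no effect and ±100 for the full control effect; nearly all actives have a fitted effect of over 50% in size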
MBNL1-CUG inh – MBNL1-poly(CUG) RNA binding inhibition | Q9NR56 | Potency, µM (top dose mostly 57.5 µM), for inactives: at the highest dose activity change, negative = inhibition, usual class: inhibitors | TR-FRET MBNL1-His/biotin-(CUG)12 binding, 665/545 ratio | 280,000 tested, 0.036% active; active = well fitted inhibition curve with a large enough effect in the signal ratio, with a control signal flat, not every such curve was filed as active; inconclusive = small, poorly fitted or top-dose-only effect, or effect the other way, or a change in a side signal; inactive = no such curve, though single readings can be large or run the other way; the % refers to the signal ratio; also: potency is read from the fitted curve at half-maximal effect; % is scaled to controls: 0 for no effect and ±100 for the full control effect
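Inhibition of protein-RNA binding appears as loss of TR-FRET between terbium anti-His antibody on MBNL1-His and streptavidin-XL665 on biotin-(CUG)12. Activity is normalized to buffer-only and uninhibited-complex controls.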
RORgamma inh – blocks mouse ROR gamma transcriptional activity; P51450; Drosophila S2 Gal4-RORgamma UAS-luciferase reporter, 20 h; Potency, µM (doses to about 53.6 µM), for inactives: at the highest dose activity change, negative = inhibition, actives largely listed as inhibitors; 310,000 tested, 5.4% active; also: potency is read from the fitted curve at half-maximal effect; % is scaled to controls: 0 for no effect and ±100 for the full control effect; nearly all actives have a fitted effect of over 60% in size
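Stably transfected Drosophila Schneider cells are the test system, with ROR gamma fused to Gal4 and luciferase under UAS control; luminescence is read after 20 hr of 700 uM copper sulfate induction at ambient temperature.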
CBFb-RUNX1 inh – CBF-beta/RUNX1 interaction disruption; AlphaScreen CBFb-His/RUNX1-biotin binding, biochemical; Potency, µM (doses to about 59.8 µM), inactives show top-dose activity, negative = inhibition, actives largely listed as inhibitors; 230,000 tested, under 10 active; also: % of control where 0% means no effect
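Bead-based AlphaScreen assay; binding partners His-tagged CBF-beta and biotinylated RUNX1 at 30 nM each. Compound exposure 15 min after a 20-min protein preincubation; bead step 90 min; all steps at room temperature.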
CtBP-E1A blk – inhibitors of CtBP/E1A interaction; activity change, % (no concentration beside the values); 340,000 tested, 0.49% active; AlphaScreen GST-E1A/His-CtBP binding, 1536-well; hits give low values; in the data active = activity change below about -65%; inconclusive = mostly about -30% to -63%; also: % is scaled to controls: 0 for no effect and ±100 for the full control effect
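In 5 uL wells, 23 nL compound meets equimolar GST-E1A and His-CtBP (5X stock 125 nM each) for 2 h, 37 °C. Beads (5X, 50 ug/mL) then 1 h, 37 °C, dark.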
An asterisk follows results filed as active; ? = inconclusive; / = no result given; [ ] = dose if it differs, or a comment. Unless noted, calls follow the shape of the dose curve; as a rule, active = well fitted curve in the direction sought with a large enough effect; inconclusive = small, poorly fitted or top-dose-only effect, or another doubt; inactive = no such curve, though single readings can be large; an effect the other way counts as inactive or inconclusive.

SMILES | Six1-Eya2 blk | VP16 counter | MBNL1-CUG inh | RORgamma inh | CBFb-RUNX1 inh | CtBP-E1A blk
O=C(O)CCCCCN1C(=O)CSC1=S | 6 | -16% | 6% | 5µM* | -1% | -4
Cc1nc(N2CCOCC2)c2oc3ccccc3c2n1 | 3 | -3% | 6% | -23% | 3% | 8
CCOC(=O)C(=O)NCC(c1cccs1)S(=O)(=O)c1ccc(F)cc1 (centres undefined) | 6 | / | / | / | / | 6
COc1ccc(C/C(C)=N/NC(=S)Nc2ccc(C)c(C)c2)cc1 | 0 | 10µM* | -12% | ? | 1% | 2
O=C(NNC(=S)NC(=O)c1ccc(F)cc1)c1cccnc1 | -12 | ? | 10% | ? | / | -1
CC1(c2nnnn2-c2ccc3c(c2)OCCO3)CCC(=O)N1CCc1ccc(O)cc1 (centres undefined) | 2 | / | / | / | / | 3
CCCn1c(C(C)NC(=O)c2ccccc2)nc2ccccc21 (centres undefined) | -5 | -18% | -2% | ? | -4% | 11
Cc1ncsc1CCC(=O)N1CCCC(Nc2ccc(C(C)C)cc2)C1 (centres undefined) | -5 | 0% | -2% | 40% | / | 1
CC(C)(C)c1cccc(C2(O)C(=O)c3ccccc3C2=O)c1O | 0 | 13µM* | / | -27% | 5% | -1
COCC(=O)n1nc(-c2ccccc2)nc1NCc1ccc(N(C)C)cc1 | 0 | ? | -3% | 19% | -28% | -17
C=C(C(=O)c1ccccc1)C(C)C(=C)C(=O)c1ccccc1 | 4 | 11µM* | -2% | 13µM* | 4% | 6
O=C(N/N=C/c1cccc([N+](=O)[O-])c1O)C(O)(c1ccccc1)c1ccccc1 | -22 | 1.3µM* | ? | 0.71µM* | / | /
COc1cc(/C=N/N=C(N)N)ccc1OCc1ccc(Cl)cc1 | -5 | -27%[10 µM] | 1% | -105% | -6% | -12
Cc1ccc(NC2=C(Cl)C(=O)OC2OC(C)C)cc1 (centres undefined) | 3 | -9% | -4% | -1% | 7% | /
COc1ccc(-n2c(-c3cccc(OC)c3)nc(=S)c3c2CCCC3)cc1 | -3 | ? | ? | 10µM* | 2% | -4
Cn1c(=O)n(C)c2cc(NC(=O)CCl)ccc21 | -2 | ? | -6% | 11µM* | -1% | 7
O=C(CSc1nccn1-c1ccccc1)c1ccc(Cl)cc1 | -16 | -8% | -2% | ? | -17% | -11
CN(C)c1ccc(NC(=O)c2cnsn2)cc1 | -4 | 10µM* | -6% | 10µM* | 2% | 3
CCC(=O)N1CCN(c2ccc(NC(=S)NC(=O)COc3ccccc3)cc2)CC1 | -7 | 13µM* | 1% | ? | -17% | /
CC1=NN(c2ccc(C(=O)OC(C)C)cc2)C(=O)/C1=C\C=C\c1ccco1 | -13 | ? | -8% | 14µM* | 1% | -16
Cc1ccc(Cl)cc1NCN1C(=O)c2ccccc2C1=O | -4 | / | / | / | / | 3
Cc1ccc(OCCNS(=O)(=O)c2ccc(N3CCCC3=O)cc2)cc1 | -3 | 13µM* | -3% | ? | 7% | -1
Cc1ccc(NS(=O)(=O)c2cccc3cccnc23)c(Cl)c1 | -14 | -14% | -3% | ? | / | /
COC(=O)c1ccc(/C=C2/SC(=S)N(CCCC(=O)Nc3ccccn3)C2=O)cc1 | -2 | 1.8µM* | ? | 1.1µM* | -4% | 1
CC1CC(CCC(=O)NC(=S)Nc2ccc(Cl)cn2)C(=O)O1 (centres undefined) | -16 | -27% | -14% | 11µM* | 11% | -4
SMILES | Six1-Eya2 blk | VP16 counter | MBNL1-CUG inh | RORgamma inh | CBFb-RUNX1 inh | CtBP-E1A blk
O=C(C1CCC(Cn2c(=S)[nH]c3ccccc3c2=O)CC1)N1CCN(c2ccccc2)CC1 (centres undefined) | -14 | / | / | / | / | -15
CCN(CC)c1ccc(C(=O)N/N=C/c2ccccc2OC(F)F)cc1 | -11 | ? | / | 2.5µM* | -18% | -7
OCC1O[C@H](Oc2ccc(O)cc2)C(O)C(O)C1O (some centres undefined) | / | -7% | / | 0% | / | /
COc1ccc(CCN(C)CCCOc2ccc(S(=O)(=O)c3[nH]c4ccccc4c3C(C)C)cc2)cc1OC | / | 18µM* | / | 14µM* | -12%[21.7 µM] | /
CCSc1nc2ccccc2n1C(=O)/C=C/c1ccc(OC)c(OC)c1 | -2 | ? | 21% | 7.1µM* | -25% | -22
Oc1ccc(Nc2nc3ccccc3nc2Nc2ccc(O)cc2)cc1 | -18 | ? | 9% | 16µM* | -28% | -23
OCCCNc1ncnc2c1ncn2[C@H]1CN(C2CCCC2)C[C@@H](CO)O1 | 0 | / | / | / | / | 2
COCCNC(=O)/C(C#N)=C/C=C/c1ccccc1[N+](=O)[O-] | -4 | -16% | ? | 13µM* | 3% | -11
CC1=NN(C(=O)c2ccccc2Cl)C(O)(c2cccnc2)C1 (centres undefined) | 4 | ? | -4% | ? | 1% | 3
O=C(Nc1ccc(N2CCCC2)c(Cl)c1)c1ccc2c(c1)OCCO2 | -14 | / | / | / | / | -4
CC1=NN(C(=O)c2ccc(Cn3nc(C)c(Br)c3C)cc2)C(O)(C(F)(F)F)C1 (centres undefined) | -6 | 13µM* | 3% | ? | -4% | -2
CCn1c(-c2ccc(C(C)(C)C)cc2)n[nH]c1=S | -1 | 3.2µM* | -10% | ? | 1% | 2
S=C(NCc1ccccc1)NCc1cccc(CNC(=S)NCc2ccccc2)c1 | -13 | -1% | -3% | -9%[10 µM] | ? | ?
O=C(NCC(=O)N1CCC2(CC1)NCCc1[nH]cnc12)c1ccccc1F | -4 | -8% | -2% | -10% | / | 3
CCCCC(=O)NC(c1ccco1)c1cc(Cl)c2cccnc2c1O (centres undefined) | ? | 0% | 1% | 0% | -19% | /
CCOCCCNC(=S)Nc1cc(C)cc(C)c1 | -8 | 10µM* | ? | 6.3µM* | 11% | -5
CC(Sc1nnc(-c2ccc(Cl)cc2Cl)n1Cc1ccccc1)C(=O)Nc1nccs1 (centres undefined) | -5 | -21% | -11% | 11µM* | -8% | -2
C[C@@H]1CN([C@H](C)CO)C(=O)CCCn2nncc2CO[C@H]1CN(C)S(=O)(=O)c1ccc2ccccc2c1 | -12 | / | / | / | / | -19
